{
  "source": "PubChem BioAssay AID504834",
  "about": "(National Center for Advancing Translational Sciences (NCATS), 2011)",
  "note": "The campaign covered roughly 320,000 compounds. About 22,000 (6.9%) were called active. Roughly 27% stayed inconclusive and do not appear here. This excerpt belongs to a sample that is enriched for actives. Unmarked numbers belong to inactive results. Calls follow the shape of the dose curve; as a rule, active = well fitted inhibition curve with a large enough effect; inconclusive = small, poorly fitted or top-dose-only effect, or another doubt; inactive = no such curve, though single readings can be large or run the other way. % is scaled to controls: 0 for no effect and ±100 for the full control effect; potency is read from the fitted curve at half-maximal effect.",
  "data": [
    {"assay": "Primary qHTS for delayed death inhibitors of the malarial parasite plastid, 96 hour incubation", "settings": "P. falciparum luciferase reporter growth; series mostly up to 28.7 µM; activity change, negative = inhibition: at the top concentration", "how_it_was_run": "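Two parasite generations (96 h, 37 C, 5% CO2) of compound exposure in infected erythrocytes (0.05% parasitemia, 2% hematocrit). Luciferase-reporter P. falciparum; decreased luminescence indicates inhibited growth, aimed at apicoplast-acting delayed death.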", "units": {"activity change, negative = inhibition": "%"}, "values": [
      {"smiles": "O=C1C=C(c2cccc(Br)c2)C[C@@H](c2ccc(F)cc2)C1", "Potency": "2.33 µM (active)"},
      {"smiles": "CSc1ccccc1NC(=O)C(C)N1C(=O)c2ccccc2S1(=O)=O", "note": "(configuration not stated)", "activity change, negative = inhibition": 18.5},
      {"smiles": "CCCCN(C(=O)c1nn(C)c(=O)c2ccccc12)c1c(N)n(CCC)c(=O)[nH]c1=O", "activity change, negative = inhibition": 14.7},
      {"smiles": "CCOc1ccccc1C1CC(c2ccc(Cl)cc2)Nc2nc(N)nn21", "note": "(configuration not stated)", "Potency": "10.4 µM (active)"},
      {"smiles": "CN1CCN(NC(=O)c2ccc(S(=O)(=O)N3CCCCCC3)cc2)CC1", "activity change, negative = inhibition": -6.85},
      {"smiles": "Clc1c(OCCCn2ccnc2)ccc2ccccc12", "activity change, negative = inhibition": 203},
      {"smiles": "Cc1cc(NC(=O)[C@H](C)NC(=O)c2ccco2)ccc1Br", "activity change, negative = inhibition": -0.221},
      {"smiles": "O=C(CNC(=O)c1cccnc1)N/N=C/c1cc(Br)c(O)c(Br)c1", "activity change, negative = inhibition": 45},
      {"smiles": "Cc1cccc(Cn2c(N3CCN(c4ccccc4)CC3)nc3c2c(=O)n(C)c(=O)n3C)c1", "activity change, negative = inhibition": 104},
      {"smiles": "CCCn1c(=O)c(C(=O)Nc2cc(C)ccn2)c(O)c2ccccc21", "activity change, negative = inhibition": -14.4},
      {"smiles": "O=C(NCCc1ccccc1)c1ccc2c(c1)N(Cc1ccccc1)CCS2", "activity change, negative = inhibition": 22.6},
      {"smiles": "CC(Cc1cccs1)NCc1ccc(Cl)cc1", "note": "(configuration not stated)", "activity change, negative = inhibition": 54.2},
      {"smiles": "CC(Oc1ccc(F)cc1)C(=O)Nc1cc(S(=O)(=O)N2CCOCC2)ccc1N1CCN(C)CC1", "note": "(configuration not stated)", "activity change, negative = inhibition": -13.2},
      {"smiles": "CC(=O)Nc1cccc(C(=O)OCC(=O)Nc2nnc(-c3ccccc3)o2)c1", "activity change, negative = inhibition": -0.187},
      {"smiles": "O=C(CN1C(=O)CSC1=O)N1CCCC(Nc2ccc(F)cc2)C1", "note": "(configuration not stated)", "Potency": "1.65 µM (active)"},
      {"smiles": "CCC(=O)Nc1ccc2nn(-c3ccc(F)cc3)nc2c1", "activity change, negative = inhibition": 0},
      {"smiles": "CC(=O)Nc1ccc(Nc2c3ccccc3nc3ccccc23)cc1", "activity change, negative = inhibition": -19},
      {"smiles": "NNC(=O)c1ccc(COCC(F)(F)C(F)F)cc1", "activity change, negative = inhibition": -23.4},
      {"smiles": "CC1CCCC(C)N1C(=O)CSc1nnnn1C1CCCC1", "note": "(configuration not stated)", "activity change, negative = inhibition": -4.01},
      {"smiles": "CC1(NC(=O)CCS(=O)(=O)c2ccc(Cl)cc2)CCS(=O)(=O)C1", "note": "(configuration not stated)", "activity change, negative = inhibition": -29.7},
      {"smiles": "CN(C(=O)C1CCN(c2ncnc3c2nc2n3CCCCC2)CC1)C1CCCCC1", "activity change, negative = inhibition": 1.7},
      {"smiles": "CC(C)c1nnc(NC(=O)C2CC(=O)N(CCc3ccc(F)cc3)C2)s1", "note": "(configuration not stated)", "activity change, negative = inhibition": 19.1},
      {"smiles": "N#Cc1ccc(Oc2cc(C(F)(F)F)nc(-c3ccccn3)n2)cc1", "activity change, negative = inhibition": 115},
      {"smiles": "O=C(NCC(=O)N1CCN(c2ccccc2O)CC1)c1ccc2ccccc2c1", "Potency": "6.57 µM (active)"},
      {"smiles": "CS(=O)(=O)c1ccc(C(=O)OCC(=O)NNC(=O)COc2ccc(Cl)cc2)cc1", "activity change, negative = inhibition": -3.01},
      {"smiles": "COc1cccc(C2Nc3cccc4cccc(c34)N2)c1", "Potency": "7.38 µM (active)"},
      {"smiles": "COc1ccc(S(=O)(=O)N2CCCC2CNC(=O)C(=O)NC2CC2)cc1", "note": "(configuration not stated)", "activity change, negative = inhibition": 2.54},
      {"smiles": "CC(=O)Nc1ccc(S(=O)(=O)Nc2nc(-c3ccc(C(C)(C)C)cc3)cs2)cc1", "Potency": "1.65 µM (active)"},
      {"smiles": "CCOc1ccc(C)cc1S(=O)(=O)NC1CCCCCC1", "activity change, negative = inhibition": -19.9},
      {"smiles": "CCn1cc(CN2CCC(C(=O)Nc3cccc(-c4cccc(Cl)c4)c3)CC2)cn1", "activity change, negative = inhibition": 26.2},
      {"smiles": "CCc1nnc(NC(=O)CSc2nnc(Cc3ccccc3)n2-c2ccc(OC)cc2)s1", "activity change, negative = inhibition": 39.7},
      {"smiles": "CC1CCCCC12NC(=O)N(CC(=O)Nc1ccc(S(=O)(=O)Nc3ncccn3)cc1)C2=O", "note": "(configuration not stated)", "activity change, negative = inhibition": -18.3},
      {"smiles": "O=C(OC1CCOC1=O)c1cccc(S(=O)(=O)Nc2ccc(F)cc2)c1", "note": "(configuration not stated)", "activity change, negative = inhibition": -31.8},
      {"smiles": "O=C(Cc1c(Cl)cccc1Cl)NC1CC1", "activity change, negative = inhibition": 0.175},
      {"smiles": "O=C1CC2(CCN(C(=O)COc3ccc(F)cc3)CC2)Oc2ccccc21", "activity change, negative = inhibition": -16.8},
      {"smiles": "COc1ccccc1N1CCN(S(=O)(=O)CCNC(=O)c2ccc(OC(C)C)cc2)CC1", "activity change, negative = inhibition": 13.5},
      {"smiles": "CCn1ccnc1CN(C)C(=O)c1cc(COc2ccc(Cl)cc2OC)on1", "Potency": "3.7 µM (active)"},
      {"smiles": "CNC(=O)c1sc(Nc2ccc(OCc3ccccc3)cc2)nc1C", "activity change, negative = inhibition": 1.4},
      {"smiles": "Cc1ccc(C(=O)N2CC(=O)Nc3ccc(F)cc3C2c2ccc(F)cc2)cc1", "note": "(configuration not stated)", "Potency": "1.47 µM (active)"},
      {"smiles": "CC(=O)N1CCN(C(=O)c2cc(-c3ccc(C)o3)nc3ccccc23)CC1", "activity change, negative = inhibition": 0},
      {"smiles": "COc1ccc(S(=O)(=O)N2CCOCC2)cc1NC(=O)Cc1c(F)cccc1Cl", "activity change, negative = inhibition": -12.3},
      {"smiles": "COc1cccc(CNS(=O)(=O)c2ccc3c(c2)N(C(C)=O)CCS3)c1", "activity change, negative = inhibition": 16.7},
      {"smiles": "CCn1cc(C(=O)NCC(=O)NC(C)(C)CO)c(=O)c2cc3c(cc21)OCO3", "activity change, negative = inhibition": 33.4},
      {"smiles": "Cc1ccc(CNC(=O)C(=O)c2cn(CC(=O)N3CCOCC3)c3ccccc23)cc1", "activity change, negative = inhibition": 41.8},
      {"smiles": "Cn1c(Nc2ccccc2)cc(=O)n(C)c1=O", "activity change, negative = inhibition": 11.9},
      {"smiles": "Cc1ccc(C)c(-n2c(SCC(=O)O)nc3sc4c(c3c2=O)CCCC4)c1", "activity change, negative = inhibition": -7.37},
      {"smiles": "C/C=C/c1ccc(OCCCCN2CCC(C)CC2)c(OC)c1", "Potency": "5.22 µM (active)"},
      {"smiles": "CSc1ccccc1NC(=O)c1ccc2c(c1)CCN2S(C)(=O)=O", "activity change, negative = inhibition": -27.5},
      {"smiles": "COc1ccccc1N1CCN(C(=O)Cn2nnc(-c3cccs3)n2)CC1", "activity change, negative = inhibition": 3.57},
      {"smiles": "CN(C(=O)COC(=O)CNC(=O)C12CC3CC(CC(C3)C1)C2)c1ccccc1", "activity change, negative = inhibition": 9.76},
      {"smiles": "O=C1CCC(=O)N(O)CCCCCNC(=O)CCC(=O)N(O)CCCCCNC(=O)CCC(=O)N(O)CCCCCN1", "Potency": "10.4 µM (active)"},
      {"smiles": "CC(C)Cn1c(=O)c2ccccc2n2c(CCC(=O)NCc3ccccn3)nnc12", "Potency": "13.1 µM (active)"}
    ]}
  ]
}
